rCAG binder: r(CAG) repeat RNA binding; TO-PRO-1 dye displacement fluorescence; inhibition, % at 3 µM; actives 1.3% (n = 370,000); AID 651821;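 active = inhibition above the plate cutoff, the mean of all test compounds on that plate plus 3 SD, cut at about 35% in these data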;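 note: 0% = DMSO alone and 100% = 100 µM mitoxantrone as full dye displacement; higher means more dye released from RNA so lower well fluorescence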
DAGLB inh: blocks human DAGLB lipase activity; inhibition, % at 5.17 µM; AID 504411; actives 0.059% (n = 340,000); Q8NCG7; HEK293T DAGLB membrane lysate, EnzChek fluorogenic substrate; in the data active = inhibition above about 34%;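 note: 0% = enzyme with vehicle and 100% = wells lacking enzyme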
NadD inh: NadD (S. aureus) enzyme inhibition | purified NadD enzyme, colorimetric absorbance read-out | inhibition, % at 20 µM | AID 602399 | actives 0.78% (n = 360,000); in the data active = inhibition above about 26%
MsrA inh: bovine MsrA inhibition; purified bovine MsrA, absorbance read-out; actives 0.75% (n = 360,000); inhibition, % at 15.5 µM; in the data active = inhibition above about 4.5%;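 note: 0% = vehicle wells with enzyme and 100% = reference inhibitor wells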
bovine MsrA act: activates bovine MsrA enzyme. activation, % at 10.6 µM. purified bovine MsrA, absorbance read-out. actives 0.3% (n = 360,000); in the data active = activation above about 7.5%;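 note: 0% = vehicle and 100% = reference activator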
DSG3 Ab inh: blocks pemphigus antibody binding to human desmoglein-3 | P32926 | DSG3-coupled beads, scFv-anti-DSG3-GFP binding, flow cytometry; hits give low values | binding (percent of control), % at 10 µM | actives 0.48% (n = 310,000);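 active = binding more than 3 SD below its plate's average and above zero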;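 note: hits lower antibody fragment binding to DSG3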
Target sequence (P32926 whole entry, looked up, the tested form may be a part): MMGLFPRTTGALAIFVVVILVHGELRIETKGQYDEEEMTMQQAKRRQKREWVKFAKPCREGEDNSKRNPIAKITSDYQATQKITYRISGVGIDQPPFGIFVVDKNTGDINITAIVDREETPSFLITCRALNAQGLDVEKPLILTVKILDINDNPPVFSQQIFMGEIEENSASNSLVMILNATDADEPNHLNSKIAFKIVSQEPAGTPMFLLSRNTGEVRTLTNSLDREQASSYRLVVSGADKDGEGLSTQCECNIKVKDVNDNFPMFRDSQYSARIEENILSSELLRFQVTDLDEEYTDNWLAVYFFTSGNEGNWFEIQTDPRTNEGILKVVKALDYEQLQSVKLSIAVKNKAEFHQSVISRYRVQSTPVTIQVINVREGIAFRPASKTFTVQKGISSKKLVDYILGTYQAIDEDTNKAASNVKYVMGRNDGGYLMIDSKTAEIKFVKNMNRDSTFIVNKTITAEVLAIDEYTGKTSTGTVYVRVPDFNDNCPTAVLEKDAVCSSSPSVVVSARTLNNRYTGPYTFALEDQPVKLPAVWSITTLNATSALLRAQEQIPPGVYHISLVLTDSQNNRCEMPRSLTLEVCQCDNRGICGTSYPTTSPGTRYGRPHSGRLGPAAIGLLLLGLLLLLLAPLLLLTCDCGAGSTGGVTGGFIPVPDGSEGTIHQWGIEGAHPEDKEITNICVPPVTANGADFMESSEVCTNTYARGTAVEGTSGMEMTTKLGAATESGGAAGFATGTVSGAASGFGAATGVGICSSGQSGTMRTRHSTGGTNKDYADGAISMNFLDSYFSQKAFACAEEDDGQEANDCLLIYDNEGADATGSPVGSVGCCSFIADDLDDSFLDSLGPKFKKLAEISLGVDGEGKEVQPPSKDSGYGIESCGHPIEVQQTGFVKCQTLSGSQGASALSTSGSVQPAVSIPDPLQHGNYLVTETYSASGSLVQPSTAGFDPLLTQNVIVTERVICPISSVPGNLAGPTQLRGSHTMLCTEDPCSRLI
rCAG binder conf: r(CAG) RNA repeat binding, confirmation. TO-PRO-1 dye displacement fluorescence. shares compounds with rCAG binder. actives 70% (n = 4,300). inhibition, % at 3 µM;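 active = inhibition above a per-plate cutoff, the mean inhibition of sample wells plus 3 SD, cut at about 35% in these data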;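 note: loss of TO-PRO-1 fluorescence as compound displaces dye from 1x1 AA loop RNA; 0% = DMSO only wells and 100% = 100 µM mitoxantrone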
dCAG dye counter: counter-screen for rCAG RNA binders: DNA CAG dye complex inhibitors | shares compounds with rCAG binder | d(CAG) DNA oligo TO-PRO-1 dye displacement, fluorescence | inhibition, % at 3 µM | actives 94% (n = 4,300) | AID 652068;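 active = inhibition above its plate's cutoff, the mean test-well inhibition plus 3 SD, cut at about 4.8% in these data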;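 note: 0% = DNA dye mix with DMSO and 100% = 100 µM mitoxantrone; hits displace the dye from DNA and so lower well fluorescence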
dCAG dye DR: disrupts DNA CAG TO-PRO-1 complex in dose response. shares compounds with rCAG binder. DNA CAG/GTC duplex TO-PRO-1 dye displacement fluorescence. IC50, µM. actives 20% (n = 250). AID 686960; in the data active = IC50 below about 10 µM
Numbers without * were called inactive; i = inactive; · = no result given. Rows were chosen to be rich in hits. Some 3.2% of all compounds tested hit in one or more screens of this group.

SMILES	rCAG binder	DAGLB inh	NadD inh	MsrA inh	bovine MsrA act	DSG3 Ab inh	rCAG binder conf	dCAG dye counter	others
O=C(O)C(Cc1ccccc1)N1C(=O)c2ccccc2C1=O (stereo unspecified)	1	2	6	0	-3	96	·	·
O=C(Nc1ncnc2c1ncn2[C@@H]1O[C@H](/C=C/C(=O)N2CCN(c3ccc(F)cc3)CC2)[C@@H](O)[C@H]1O)c1ccccc1	5	·	3	-1	-5	·	·	·
Cc1ccc(C(=O)Nc2ccccc2C(=O)NC(Cc2ccccc2)C(=O)O)cc1 (stereo unspecified)	43*	3	-8	0	-2	100	38*	8.7*
O=C(O)CN1C(=O)/C(=C\c2cccc(OCc3ccc(Cl)cc3)c2)SC1=S	78*	9	12	1	2	113	91*	64*
Cc1ccc(S(=O)(=O)Nc2ccccc2-c2ccccc2NS(=O)(=O)c2ccc(C)cc2)cc1	74*	15	3	1	-5	102	89*	59*
COc1ccc(C(=O)c2[nH]c(N)c(C(=O)NCCc3c[nH]c4ccccc34)c2-c2ccccc2Br)cc1	12	·	12	0	-4	·	·	·
COc1cc(/C=N/N(c2ccccc2)c2ccccc2)ccc1O	7	0	-7	3	-11	123	·	·
N#Cc1c(-c2cccs2)nc(SCc2ccc(Cl)cc2)[nH]c1=O	87*	14	16	2	-3	103	88*	68*
CCc1nnc(NS(=O)(=O)c2ccc(NC(=O)Nc3ccc(OC)cc3)cc2)s1	54*	-1	-1	-1	-10	100	25	6.9*
Oc1c(/C=C/C=C/C=Nc2ccccc2)sc(=S)n1Cc1ccccc1	46*	·	32*	0	-5	100	38*	20*
N=c1c(S(=O)(=O)c2ccccc2)cc2c(=O)n3ccccc3nc2n1Cc1ccco1	8	2	16	-1	-4	·	·	·
O=C(O)CSc1nc2sc3c(c2c(=O)n1Cc1ccccc1)CCCCC3	53*	5	4	2	-4	110	54*	17*
Oc1ccc(-c2csc(Nc3cccc4ccccc34)n2)cc1O	54*	8	21	0	0	95	55*	34*
Nc1[nH]c(C(=O)c2ccccc2)c(-c2ccc(Br)cc2)c1C(=O)c1ccccc1	9	·	·	0	·	·	·	·
COC(=O)[C@]12CCCCC=C1N(Cc1ccc(OC)cc1)C(=O)[C@@H]2CC(=O)NCc1cccc(C(F)(F)F)c1	-1	·	·	·	·	·	·	·
CCc1nn(CC(=O)NCCCN2CCOCC2)c(=O)c2cc3sccc3n12	-2	2	-1	2	0	·	·	·
Cc1c(OCC(=O)N[C@@H](Cc2ccccc2)C(=O)O)ccc2c1oc(=O)c1ccccc12	28	1	4	1	-3	101	·	·
O=C1CSc2ccc(C(=O)Nc3cccc(S(=O)(=O)Nc4ccc(Br)cc4)c3)cc2N1	39*	7	30	2	-4	95	45*	15*
O=C(C1CCCO1)N1CCN(C2=Nc3ccccc3Sc3ccccc32)CC1 (stereo unspecified)	2	·	·	·	·	·	·	·
O=C1NCCCCC1NS(=O)(=O)c1ccc(F)c(F)c1 (stereo unspecified)	-2	-2	-2	-1	-2	110	·	·
N#CCC(=O)N1CC2(CC(c3cccc(NC(=O)COc4ccc(Cl)cc4)c3)=NO2)C[C@@H]1C(N)=O (stereo partly specified)	13	-2	8	1	0	103	·	·
O=C(CNC(=O)c1ccccc1Br)N/N=C\c1cc([N+](=O)[O-])cc(Br)c1O	39*	10	8	2	-3	99	31	7.9*
CC(=O)NC(Cc1ccc2c(c1)OCO2)C(=O)N1CCCN(C(C)=O)CC1 (stereo unspecified)	1	·	·	·	·	·	·	·
CC(=O)c1ccc(NC(=O)CN2C(=O)/C(=C/C=C/c3ccccc3)SC2=S)cc1	38*	10	36*	0	-3	80*	22	15*
CN(Cc1ccccc1F)C(=O)C1CCC(CNS(=O)(=O)c2cccc3cccnc23)CC1 (stereo unspecified)	6	·	·	·	·	·	·	·
SMILES	rCAG binder	DAGLB inh	NadD inh	MsrA inh	bovine MsrA act	DSG3 Ab inh	rCAG binder conf	dCAG dye counter	others
O=C(NNC(=O)C1CC1)c1cc(Br)c(Br)s1	36*	-1	2	1	-2	102	37*	13*
Cc1ccc(S(=O)(=O)N2[C@@H](c3ccc(Cl)cc3)C(C(=O)O)=CC[C@H]2c2cccs2)cc1	67*	6	1	-1	-1	100	54*	17*
O=C(O)c1ccc(N2N=C(c3ccccc3)CC2c2ccccc2)cc1 (stereo unspecified)	44*	6	-4	4	-4	111	47*	12*
CCOC(=O)C1CCCN(C(=O)c2ccc3nc(-c4cccc(OC)c4)oc3c2)C1 (stereo unspecified)	-10	-6	-5	0	-4	99	·	·
COc1ccc(Cn2c(O)cc(=O)[nH]c2=O)cc1	28	5	6	0	4	106	·	·
Cc1ccc(S(=O)(=O)Nc2ccccc2C(N)=O)cc1	2	-1	-2	0	-8	105	·	·
Nc1[nH]n2c(=O)c3c(nc2c1N=Nc1ccccc1)CCCC3	35*	11	16	2	-14	97	8	3
O=[N+]([O-])c1cccc(S(=O)(=O)Nc2cccc(-c3ccc(N4CCCC4)nn3)c2)c1	24	2	20	0	-3	102	·	·
CCOc1cccc(NC(=O)/C(C#N)=C\c2cn(CC(=O)O)c3ccccc23)c1	57*	6	15	1	-1	113	56*	18*
Cc1ccc(C(=O)N(NC2=NS(=O)(=O)c3ccccc32)S(=O)(=O)c2ccc(C)cc2)cc1	64*	2	-5	1	-3	103	44*	13*
O=C(O)c1cccc2c(-c3ccccc3)c(-c3ccccc3)[nH]c12	77*	11	4	1	-11	100	66*	23*
O=C(COc1ccc(F)cc1Cl)Nc1ccc(S(=O)(=O)Nc2nccs2)cc1	43*	2	-5	0	-2	109	40*	13*
COC(=O)c1cccc(OCC(C)CN2CCC(C(O)(c3ccccc3)c3ccccc3)CC2)c1 (stereo unspecified)	3	·	·	·	·	·	·	·
CC(=O)Nc1ccc(S(=O)(=O)Nc2cccc(C(=O)Nc3ccccc3C(=O)O)c2)cc1	47*	3	-5	0	-2	101	18	4.7*
